Drawing on PubChem BioAssay AID1508600 (Functional Genomics Laboratory (NCATS/FGL), 2020), this text covers z-score for 108 sequences.

Hit rate of the full screen: of about 53,000 sequences, about 3,700 (7%) were called active. Only a selection was taken, and actives are over-represented in it overall. Unmarked numbers belong to inactive results.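 The calls were made as follows: active = gene knockdowns whose robust z-score for IL-1 alpha signal is at least 2 or at most -2, so actives lie on both sides; inactive = the rest.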

A short description of this test: Components of the Cytosolic LPS Sensing Pathway: Gene Identification via Genome-wide siRNA Screen.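 Also: robust z of the log signal after scaling to non-targeting control siRNA wells of the plate.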 The following applies: RAW264.7 macrophages, IL-1a HTRF, actives lie on both sides, screened at 100 nM (by protocol), cells primed 5 h with Pam3CSK4 first. The procedure, abridged:
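Using IL-1a HTRF as read-out, the screen measured release from RAW264.7 cells after 48h siRNA knockdown (100 nM), 5 h Pam3CSK4 priming and 24 h cytosolic LipidA. Values were expressed relative to negative-control wells as robust z-scores.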
(Time-resolved FRET reads energy transfer from a long-lived donor to a nearby acceptor.)
As to GGAAAAACUGAAACAGUUUTT against Eif3a, the z-score was 1.06.

As for GGCUUCCUAUCUGAUUACUTT against Acsl4, the z-score is 0.498.

For CCGCCGAUGAGUUUGUUAATT against Hsd17b3, the z-score was 1.2.

On to GGGAAUUUAUGCAUUAGCATT against Kif2a, for which the z-score is 0.111.

Take GCAAAAACCUAUAGGAAAATT against Srpk2: the z-score is 2.27 (active).

Turning to GAAGCACAACCUCGGCUUUTT against AY074887, the z-score was 0.448.

On to GGAUAUGGGAAUGAAAGCATT against Nyap2, for which the z-score was -2.21 (active).

Consider GGAUAUUGGUGGCACUUUATT against Med6, for which the z-score was -0.315.

With GAUUCCAAGACAUUAAACATT against Fxn, the z-score was 0.485.

With GGUGCUAAAGUCAAAAAACTT against Fras1, the z-score was 0.218.

In the case of GGAGACUUCAGCACCUUUGTT against C4a, the z-score is 0.455.

For GGAGAAAUUCUUCAAUGAGTT against Syt2, the z-score was -0.19.

With GGCUACGCCCACAAAAGCUTT against H1f6, the z-score is -2.26 (active).

Take GGAGAUCCUUCAUUACCUGTT against Psap: the z-score was -1.34.

In the case of GCUAAUCAACAAUGUCGCCTT against Atp5b, the z-score is 0.781.

For CCUAUCAAAUUAAAUGCGCTT against Muc13, the z-score was -0.6.

Turning to GGAAAGAUGUGGAAGUAAATT against Erc1, the z-score is -0.977.

Take GGGUCUUAUGGAAGUGUUUTT against Stk3: the z-score was 7.27 (active).

GGACAGACGUGCACUUAGATT against Garnl3: the z-score was 0.875.

In the case of GGCAUCUAGGAGAACCUCATT against Insig2, the z-score was -1.01.

Regarding GGAUUUUUAGUGUUUGACATT against Rab39, the z-score was -1.52.

With GGAUAUGAACAAUAGCAUATT against Kcna1, the z-score is 2.2 (active).

As to “GGGAGUUAUGUUGGUAUCATT against 1700029F12Rik”, the z-score is -1.38.

As to GGAAUACAUUCCUUUUAAGTT against Gpx3, the z-score is -1.27.

Regarding CCUAGAGAUUGGUAUGUACTT against Tmem132e, the z-score is -2.1 (active).

Regarding GGCUUUGAUGUCAGCACUGTT against Ngrn, the z-score was 0.247.

As for GGAAAAGAUGCCUGUAUUUTT against Sgcd, the z-score is -0.422.

CCACUAAAAUCUUACUGGATT against Scn7a: the z-score is 0.671.

On to CGCAAGAGUUCCUUUUUUUTT against Sla, for which the z-score was 0.671.

Consider GGUUGUAUGUUGUGUGUUUTT against Cyrib, for which the z-score is 2.36 (active).

In the case of CUACGUGCUAGCUCAAGGATT against Mmp28, the z-score is -1.1.

As to GGCGUAUGCAGAAUUCUACTT against Cox6c, the z-score was -0.0709.

For GGAAGAUGUCUCCUAUGAGTT against Hebp1, the z-score was -2.42 (active).

For GGCCUCUUCACUUAUGUAUTT against Inha, the z-score is -0.22.

In the case of CGAAAAGGUGGACUUUUAGTT against Rnf4, the z-score was -0.545.

With GGGUAAUAGACCAUUUCUUTT against Olfr124, the z-score is 0.255.

On to GGAACAGAUAACAUUAUGGTT against Cpeb3, for which the z-score was 2.79 (active).

CCGACUAAUGCUAAAUCCATT against Pcgf1: the z-score is 0.897.

In the case of CCAGGGUGGUCUUUUGAAGTT against Eif1, the z-score was -1.66.

As to GGCUUCAAGGACUUUACAATT against Mefv, the z-score was 1.62.

In the case of GGUGAAGGUGCCUUCCAAATT against Il27ra, the z-score is 2.91 (active).

Take CCCUGCUGGUUGGUAAUCATT against F830005K03Rik: the z-score was 0.548.

Take GGUAGAAAAGCUUCUGAAATT against Ap1g1: the z-score was 0.349.

Turning to GGAAUAAAGUGUUGUGUCATT against Wfdc15b, the z-score was -0.118.

In the case of GCGUGCUGUGUAAGAGUGUTT against Gja4, the z-score is -2.5 (active).

Regarding GGAGGCAAAAAUGAUGCUATT against Slpi, the z-score is 1.97.

As to GGAAGGAGGAAAAGUAGGUTT against Peli1, the z-score was -0.00852.

On to GGUAACACAGAAGAAAUCUTT against Higd1a, for which the z-score was -0.0444.

Take GGCAGAAAGACAUUUUCUUTT against Ift80: the z-score was -2.53 (active).

For the sequence GCUAAGAAGAGGAUUCCAATT against Spag1, the z-score is -0.579.

In the case of GAUUGGAACUUGUGGAUCUTT against Defb8, the z-score is 0.424.

Turning to CCACGUGUCUUAGAAUUAATT against Gas1, the z-score is 1.67.

CAAAGCCACCUCGCCCUAUTT against Nkx2-6: the z-score was -0.0586.

Regarding GCACAGAGGAUGUACGUUATT against Cstad, the z-score is -0.665.

On to GGCGAAUUGAAGGAGACCATT against Tmod3, for which the z-score was 2.54 (active).

For CCCAACAUUAUCUUGGACCTT against Mrgpra8, the z-score was -0.26.

Regarding GCCUCGAUGCAAGAUGAUGTT against C2cd2l, the z-score is -0.82.

As to GGAAAAGGAAGAACUGAUUTT against Sptlc1, the z-score was -0.477.

For the sequence CCAGAGUAAUUCAUCAUACTT against Agxt, the z-score was 0.172.

With GGCAUCACUGAUGAAUGAATT against Pacsin2, the z-score was -0.585.

As to CCAGAAACCGUGAUAAAAUTT against Immp2l, the z-score was 2.12 (active).

Turning to GAUUUGGUGUCUGCCGAGATT against Prrt1, the z-score is 1.73.

For CGGACAAGAUAGUAUUCUUTT against Atp2b1, the z-score was -1.06.

With GGUGCUGCUGAGAUUUUUCTT against Pxt1, the z-score is 0.555.

As to GGGCUAGAUGAAUUUUUGATT against Aplnr, the z-score was -0.181.

Take GCUUGUGCUGAAUUACACCTT against Vps35: the z-score was 2.11 (active).

On to GCAGACCAGACAGUAUUACTT against Zeb1, for which the z-score was 1.22.

In the case of CCCUAUCAACUGAUCUUUUTT against Scml2, the z-score is -0.732.

As to CCGAAUCUCUCACGUGCCATT against Rtn4r, the z-score was -0.474.

In the case of GGGAAAUCCGAUAUUCCCUTT against Lats2, the z-score is 1.1.

Consider CCGAGUAAUUGGAAGUGGUTT against Ldha, for which the z-score was 2.08 (active).

With AAGAAUACUCAGAUCAGUUTT against Magee2, the z-score is 0.111.

Take GGAGACACAAAAGAAGAUATT against Sec14l4: the z-score is -0.359.

Turning to CGCAGUUAUAUUCCACCACTT against Slain1, the z-score is -0.317.

As for GGAACAAGGCUUUUUCCACTT against Olfr481, the z-score was 0.566.

For GGACUUAGACAUCCACCUCTT against Llcfc1, the z-score is -1.64.

Consider GCGCACAAAAAACAUGAUATT against Plaat5, for which the z-score was 0.211.

As to GCAAUUUGCUCAUCUCUAATT against Dcc, the z-score was 1.89.

As to GGAAUUGUCAGGUCUUGAATT against Tmem174, the z-score is -0.311.

On to CCUCCGGAGUAUAAACAAUTT against Nr1i3, for which the z-score is 0.21.

On to “GGAGAAAGGUGGUUUGGUATT against Sap30bp”, for which the z-score is -2.85 (active).

For GGUUUUAAUUGUUCAGACGTT against Lrrtm3, the z-score is 0.35.

In the case of GGAAUGAGCUGAAUGCAAATT against Psmc5, the z-score was -2.08 (active).

Consider GUCACUCUUUUUUAUGGAATT against Olfr485, for which the z-score is -1.48.

Take GGCCAGAACUGUUCCAAUUTT against Cilp: the z-score is 1.15.

With GCAGAAUAUUAACCAGUGUTT against Ptp4a2, the z-score was 1.15.

Turning to GCCACGAACAUGAUGUACATT against Slco3a1, the z-score is 0.229.

Take GGUGCAAGAUCAAGAACUGTT against C1ra: the z-score was 2.78 (active).

As to GGAUCAGGAUUUAAUGAAUTT against Zc2hc1a, the z-score is -1.13.

With GGGCCAAAUAGCUAUGCAGTT against Aldoc, the z-score was -0.309.

CCUUGUUCCCGAAAUACCGTT against Krr1: the z-score is -0.471.

Turning to GGAAGUCAUUUUUUCCAAGTT against Msantd4, the z-score was 1.12.

Turning to GCUUGAUCGCUUUCAACUCTT against Coro7, the z-score was 0.734.

GGAUGAAGAUGGAGACAUGTT against Lmx1b: the z-score is -2.58 (active).

With GGACUUGUGAUUCAAGCAUTT against Rad23b, the z-score is 0.525.

GGAAAAAUGGUCUGUAAAATT against Adck2: the z-score is 0.508.

Turning to GAUAAAAUCGGACUGAUAATT against Olfr1079, the z-score is 0.837.

Consider GGGAGAAUGUUUUUCUUACTT against Vsig8, for which the z-score is -0.956.

Take GGUAUUUAGUAAACACCCATT against Edar: the z-score was 0.413.

As for GGAAUUCCACCUAAAAUUGTT against Ttn, the z-score is 1.32.

For the sequence GCCAAGACAUCAGAAGGAUTT against Nrxn1, the z-score was 0.202.

Consider GGUGUACCUUGGGACUUACTT against Prpf18, for which the z-score is -2.84 (active).

On to GGAGCUGGAGUACGACUACTT against Tmem30b, for which the z-score was -0.891.

In the case of GGGAAUCUUUAUCAGUGAGTT against Insc, the z-score is 0.429.

As for GGUGCAAGUUUUUCAGUCUTT against Castor2, the z-score is 0.411.

With “GCAAAUAAUGAGGUCCAGATT against Rbms2”, the z-score is -0.377.

Take GGAGGUUAAGAUUCCAGAGTT against Prune1: the z-score was 1.52.

As for GGAUCAAAAGGUGAAUGCUTT against Vmn1r67, the z-score was -2.54 (active).
